Experimental data as given in PubChem BioAssay (EPA / NIEHS).
Results filed as inconclusive are left out. Activity calls are given as the source filed them. Rule for the calls, unless noted: active = hit-call score of the fitted dose curve at least 0.9, where 1 is the maximum; inactive = score below 0.9.

Columns and labels:
[1] = CCTE_Mundy_HCI_iCellGluta_NOG_NeuronCount: CCTE's Neurite Outgrowth Assay in iCellGluta cells for Neuron Count, Mundy Lab (AID 2284340; active = hit-call score of the fitted dose curve at least 0.9, where 1 is the maximum;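 note: cells fixed about 48 h after compound addition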)
Summary of the method: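 Neuron count read by automated high-content imaging of Hoechst 33342 and betaIII-tubulin/Alexa Fluor-488 labelling in human iPSC glutamatergic neurons. Activity fitted relative to DMSO.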

[2] = CCTE_Mundy_HCI_iCellGluta_NOG_NeuriteCount: CCTE's Neurite Outgrowth Assay in iCellGluta cells for Neurite Count, Mundy Lab (AID 2284342; active = hit-call score of the fitted dose curve at least 0.9, where 1 is the maximum;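 note: chemical exposure about 48 hours starting 2 hours after plating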)
[3] = Tanguay_ZF_120hpf_MO24: Oregon State University Tanguay Lab 24 Hour Post-fertilization zebrafish Assay for Mortality (AID 2284389)
Summary of the method: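 Dechorionated wild-type zebrafish embryos, 1 per well, statically exposed from 6 hpf at 28C, 0.64% DMSO final. Mortality scored as binary present/absent at 24 hpf by brightfield microscopy, relative to DMSO.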

[4] = Tanguay_ZF_120hpf_DP24: Oregon State University Tanguay Lab 24 Hour Post-fertilization zebrafish Assay for Delayed Development (AID 2284390)
Summary of the method: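 Dechorionated 5D wild-type zebrafish embryos exposed statically from 6 hpf, one per well, 0.64% DMSO final, 28 C, sealed and dark. Developmental progression scored at 24 hpf by brightfield as binary present/absent; dead embryos excluded.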

[5] = Tanguay_ZF_120hpf_AXIS: Oregon State University Tanguay Lab 120 Hour Post-fertilization zebrafish Assay for Axial Malformation (AID 2284398)
Summary of the method: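 Dechorionated 5D wild-type zebrafish embryos exposed statically, one per well, from 6 to 120 hpf at 28C, 0.64% DMSO. Axial malformation scored as present/absent by brightfield microscopy at 120 hpf; dead embryos not scored.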

[6] = Tanguay_ZF_120hpf_EDEM: Oregon State University Tanguay Lab 120 Hour Post-fertilization zebrafish Assay for Edema Malformation (AID 2284400)
Summary of the method: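 Dechorionated Tropical 5D wild-type embryos, one per well, statically exposed from 6 to 120 hpf at 28C in 0.64% DMSO. Edema scored present/absent by brightfield microscopy at 120 hpf; dead embryos not scored; fit versus DMSO.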

[7] = Tanguay_ZF_120hpf_BRN: Oregon State University Tanguay Lab 120 Hour Post-fertilization zebrafish Assay for Brain Region Malformation (AID 2284402)
Summary of the method: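 Dechorionated wild-type Tropical 5D zebrafish embryos exposed statically from 6 to 120 hpf at 28C, one per well, 0.64% DMSO final. Brain malformation scored at 120 hpf by brightfield as present/absent; dead embryos not scored.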

[8] = Tanguay_ZF_120hpf_ANY: Oregon State University Tanguay Lab 120 Hour Post-fertilization zebrafish Assay for Any Mortality and Malformation (AID 2284404)
Summary of the method: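 Dechorionated Tropical 5D wild-type embryos, one per well from 6 hpf, static exposure in sealed, dark plates at 28C until 120 hpf, 0.64% DMSO final. Brightfield scoring of mortality and malformations as binary presence/absence, pooling 13 morphology endpoints.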

[9] = CCTE_Padilla_ZF_Score.Craniofacial: CCTE's 144 Hour Post-fertilization zebrafish Assay Score for Craniofacial Malformation, Padilla Lab (AID 2284405)
Summary of the method: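 Wild-type zebrafish embryos (with chorions), one per well in 10% Hanks', were dosed at 6–8 hpf in sealed plates and kept at 26C. They were rinsed at 5 dpf. At 6 dpf two blinded assessors scored craniofacial malformations by brightfield stereomicroscopy.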

[10] = CCTE_Padilla_ZF_Score.Edema: CCTE's 144 Hour Post-fertilization zebrafish Assay Score for Edema Malformation, Padilla Lab (AID 2284406)
Summary of the method: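 Wild-type zebrafish embryos, one per well in Hanks' solution, dosed at 6-8 hpf, sealed and reared at 26C on a 14:10 h cycle; rinsed on 5 dpf. At 6 dpf, blinded assessors scored edema by stereomicroscopy.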

[11] = CCTE_Padilla_ZF_Score.Spine: CCTE's 144 Hour Post-fertilization zebrafish Assay Score for Spine Malformation, Padilla Lab (AID 2284407)
Summary of the method: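 Wild-type zebrafish embryos, one per well in Hanks' solution, dosed at 6–8 hpf in sealed plates at 26C, 14:10 h light:dark; rinsed at 5 dpf. Two blinded assessors scored spinal defects by stereomicroscopy at 6 dpf; fitted versus DMSO.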

[12] = CCTE_Padilla_ZF_Score.Swim_bladder: CCTE's 144 Hour Post-fertilization zebrafish Assay Score for Swim Bladder Malformation, Padilla Lab (AID 2284408)
Summary of the method: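 Wild-type zebrafish embryos, one per well in 10% Hanks', dosed at 6–8 hpf, sealed, reared at 26C and rinsed at 5 dpf. Blinded assessors scored uninflated swim bladder by stereomicroscopy at 6 dpf, relative to DMSO.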

[13] = test system: SERPINA7 (gene 6906); test: CCTE_GLTED_hTBG: CCTE's human Thyroxine-binding Globulin (TBG) Inhibition Assay, Great Lakes Toxicology and Ecology Division (GLTED) Lab (AID 2284343; active = hit-call score of the fitted dose curve at least 0.9, where 1 is the maximum;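 note: active chemicals lower fluorescence versus DMSO baseline by displacing probe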)
Summary of the method: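 hTBG + test chem, 2 h; ANSA probe displacement; fluorescence readout ex380/em475; DMSO = neg ctrl/baseline; cell-free.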

[14] = Tanguay_ZF_120hpf_TCHR: Oregon State University Tanguay Lab 120 Hour Post-fertilization zebrafish Assay for Touch Responsive (AID 2284403)
Summary of the method: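 Dechorionated Tropical 5D wild-type zebrafish embryos, one per well from 6 hpf, were statically exposed to 120 hpf at 28 °C (0.64% DMSO). Touch response was scored present/absent at 120 hpf and not scored in dead larvae.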

[15] = CCTE_Deisenroth_5AR_NBTE_acceptor: CCTE's 5alpha-reductase NanoBRET Target Engagement Assay - Autofluorescence Screen, Deisenroth Lab (AID 2284321); conditions: actives raise or lower the signal;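 note: compound fluorescence in the acceptor channel under 460 nm excitation flags autofluorescence artifacts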
Summary of the method: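 Acceptor fluorescence intensity was read as an artifact-detection endpoint. Test chemicals at an assumed nominal 100 uM were excited at 460 nm across three independent runs. Activity was fitted bidirectionally against DMSO.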

[16] = test system: SRD5A2 (gene 6716); test: CCTE_Deisenroth_5AR_NBTE_ratio: CCTE's 5alpha-reductase NanoBRET Target Engagement Assay - Ratio, Deisenroth Lab (AID 2284322); conditions: actives raise or lower the signal
Summary of the method: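 HEK293T transiently expressing SRD5A2-NanoLuc; cells exposed to chemical (8-point, 10 nM - 29.9 uM) for 5 h total, testosterone tracer added for final 2 h. NanoBRET acceptor/donor ratio (650/460 nm), bidirectional fit vs DMSO.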

[17] = Tanguay_ZF_120hpf_MORT: Oregon State University Tanguay Lab 120 Hour Post-fertilization zebrafish Assay for Mortality (AID 2284399)
Summary of the method: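 Dechorionated wild-type Tropical 5D zebrafish embryos, one per well from 6 hpf, static exposure to 120 hpf at 28C in sealed dark plates, 0.64% DMSO final. Mortality scored as binary by brightfield at 24 and 120 hpf.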

[18] = Tanguay_ZF_120hpf_CRAN: Oregon State University Tanguay Lab 120 Hour Post-fertilization zebrafish Assay for Craniofacial Malformation (AID 2284397)
Summary of the method: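 Dechorionated Tropical 5D wild-type zebrafish embryos, one per well, were statically exposed from 6 to 120 hpf at 28C in 0.64% DMSO, with 5uM trimethyltin chloride as positive control. Craniofacial malformation was scored present/absent by brightfield microscopy, relative to DMSO.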

[19] = IUF_NPC1_cytotoxicity_72hr: Cytotoxicity Assessment at 72 hours in the Leibniz Research Institute for Environmental Medicine (IUF) Neural Progenitor Cell Proliferation Assay (NPC1) (AID 2284332; active = hit-call score of the fitted dose curve at least 0.9, where 1 is the maximum;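 note: rising LDH signal means more cytotoxicity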)
Summary of the method: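 Spheres of primary human neural progenitors are plated one per well on day 0 in growth-factor medium and dosed at once. After three days at 37C, supernatant LDH is measured fluorimetrically via resazurin reduction.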

Measured: AC50

O=P(O)(O)OCCC(F)(F)C(F)(F)C(F)(F)C(F)(F)C(F)(F)C(F)(F)F
active: [4] 57.9 µM | [8] 39.1 µM
inactive: [1] | [2] | [3] | [5] | [6] | [7] | [9] | [10] | [11] | [12]

FC(F)(F)C(F)(F)C(F)(F)C(F)(F)CCI
active: [13] 46.7 µM
inactive: [1] | [2] | [3] | [5] | [6] | [14] | [8] | [9] | [10] | [11] | [12]

O=C(O)C(F)(F)C(F)(F)C(F)(F)C(F)(F)C(F)(F)C(F)(F)C(F)(F)C(F)(F)Cl
active: [13] 62.6 µM | [5] 37.2 µM | [6] 37.2 µM | [8] 39.8 µM | [9] 35.7 µM | [10] 36.6 µM | [12] 9.95 µM
inactive: [1] | [2] | [3] | [11]

OCC(F)(F)C(F)(F)C(F)(F)F
inactive: [1] | [2] | [3] | [4] | [5] | [6] | [14] | [8] | [9] | [10] | [11] | [12]

CCN(Cc1cccc(S(=O)(=O)O)c1)c1ccc(C(=C2C=CC(=[N+](CC)Cc3cccc(S(=O)(=O)O)c3)C=C2)c2ccc(O)cc2S(=O)(=O)[O-])cc1
active: [15] 1.52 µM | [16] 1.56 µM | [13] 25.4 µM

O=C(O)C(F)(F)C(F)(F)OC(F)(F)F
inactive: [1] | [2] | [3] | [5] | [6] | [7] | [14] | [8] | [9] | [10] | [11] | [12]

O=C(O)C(F)(F)C(F)(F)F
inactive: [3] | [4] | [5] | [17] | [6] | [8] | [9] | [10] | [11] | [12]

CCCCC(CC)COP(=O)(O)OCC(CC)CCCC (stereo not drawn)
active: [13] 2.42 µM

CCO[Si](CCC(F)(F)C(F)(F)C(F)(F)C(F)(F)C(F)(F)C(F)(F)F)(OCC)OCC
inactive: [3] | [4] | [5] | [6] | [8] | [9] | [10] | [11] | [12]

O=C(O)C(F)(F)C(F)(F)C(F)(F)F
inactive: [1] | [2] | [3] | [18] | [5] | [6] | [8] | [9] | [10] | [11] | [12]

O=C(Cl)C(F)(F)C(F)(F)C(F)(F)C(F)(F)C(F)(F)C(F)(F)C(F)(F)C(F)(F)F
inactive: [9] | [11] | [12]
active: [13] 14.9 µM | [10] 10 µM

FC(F)(F)C(F)(F)C(F)(F)CI
inactive: [1] | [2] | [3] | [5] | [17] | [6] | [8] | [9] | [10] | [11] | [12]

CC(CCl)OP(=O)(OC(C)CCl)OC(C)CCl (stereo not drawn)
inactive: [19] | [1] | [2]

N=C(N)C(F)(F)C(F)(F)C(F)(F)C(F)(F)C(F)(F)C(F)(F)C(F)(F)F
inactive: [1] | [2] | [3] | [5] | [17] | [6] | [8] | [9] | [10] | [11] | [12]
